Drawing on PubChem BioAssay (Tox21), this text covers Potency for 40 compounds.

Several values for one entry are separate records, joined by “and”; a condition that tells them apart may be missing. Equal values may be shown once. Results filed as inconclusive are left out. Where a call stands in place of a potency, no number is given. A structure can be active in one record and inactive in another. Activity calls are given as the source filed them. Calls follow the shape of the dose curve; as a rule, active = well fitted cell-killing curve with a large enough effect in the repeat runs; inconclusive = weak or mixed curves; inactive = flat fitted curve, though single readings scatter.
Potency is read from the fitted curve at half-maximal effect.

This experiment is described as follows: qHTS assay to identify small molecule antagonists of the estrogen related receptor (ERR) signaling pathway from Tox21 library - cell viability counter screen (AID 1224834). Also: nearly all actives have a fitted effect of over 30% in size. The following applies: ERR reporter cells viability, CellTiter-Fluor, 17.5 h; series mostly up to 92.4 µM. An excerpt:
National Center for Advancing Translational Sciences [NCATS]
NIH Chemical Genomics Center [NCGC]
U.S. Environmental Protection Agency [EPA]
National Institutes of Environmental Health Sciences [NIEHS]
National Toxicology Program [NTP]
U.S. Food and Drug Administration [FDA]
Estrogen related receptors (ERRs), the first orphan nuclear receptors discovered, play an important role in the control of cellular energy metabolism. ERRs are required for high-energy production in response to the environmental challenges. ERR-alpha was also identified as an adverse marker for breast cancer progression; ERR-alpha-positive tumors have a poor prognosis. To screen and to identify environmental compounds that perturb the ERR signaling pathways could provide valuable information for potential therapeutic or preventive measures in the treatment of metabolic disease. To differentiate true ERR antagonists or agonist from cytotoxic substances, the assay is multiplexed with cell viability assay.
Tox21 Assay Protocol Summary:
The ERR cells were dispensed at 2,000 cells/5 ul/well in 1536-well white plates using a Multidrop dispenser. After the assay plates were incubated at a 37 C/5% CO2 incubator for 6 hours, 23 nL of compounds dissolved in DMSO, positive and negative controls or DMSO only was transferred to the assay plate by a pin tool. The plates were incubated at 37 C for 17.5 hours. 1 ul/well of CellTiter-Fluor reagent was added into the assay plates using a Flying Reagent Dispenser. After 30-minute incubation at 37 C/5% CO2, the fluorescence intensity in the plates was measured using a ViewLux plate reader.
(In general: qHTS replaces the single test concentration by a dilution series.)
With `CC(=O)Oc1ccccc1C(=O)Nc1ncc([N+](=O)[O-])s1`, the Potency was 14 µM (active) and 18.8 µM (active). Next, `c1cc(N(CC2CO2)CC2CO2)ccc1OCC1CO1` (stereo not given): 48.6 µM (active). As to `CC(C)OC(=O)C(C)(C)Oc1ccc(C(=O)c2ccc(Cl)cc2)cc1`, the Potency result is “inactive”. `C=C(C)C(=O)OCCOC(=O)C(=C)C`: the Potency entry is “inactive”. In the case of `OC(CCl)CCl` it was “inactive”; in that of `CCCCC/C=C/C=C/C=O`, “inactive”. Take `CC1=CCC(C(C)(C)O)CC1` (stereo not given): the Potency entry was “inactive”. For the compound `OCCO`, the Potency entry was “inactive”. In the case of `COc1c(Cl)c(Cl)c(Cl)c(Cl)c1Cl`, the Potency result is “inactive”. In the case of `O=C(/C=C/c1ccccc1)OCc1ccccc1` it was “inactive”; in that of `O=S(=O)(O)c1ccc(O)cc1`, “inactive”; in that of `c1ccc(Nc2ccccc2)cc1`, 48.5 µM (active) and inactive. As for `Oc1ccc(O)cc1`, the Potency entry was “inactive”. In the case of `C[Si](C)(C)O[Si](C)(C)C` it was “inactive”; in that of `Cc1cccc(C(=O)O)c1`, “inactive”.

In the case of `O=C1OC2(c3cc(Br)c(O)c(Br)c3Oc3c2cc(Br)c(O)c3Br)c2c(Cl)c(Cl)c(Cl)c(Cl)c21`, the Potency is 6.12 µM (active) and 18.6 µM (active). In the case of `c1ccc2c(c1)c1cccc3ccc4cccc2c4c31`, the Potency entry is “inactive”.

Take `CCCc1c(OCCCCc2nn[nH]n2)ccc(C(C)=O)c1O`: the Potency result is “inactive”. As for `C#C[C@]1(O)CC[C@H]2[C@@H]3CCC4=Cc5oncc5C[C@]4(C)[C@H]3CC[C@@]21C`, the Potency is 30.6 µM (active) and 26.6 µM (active). Regarding `CC(C)OB(OC(C)C)OC(C)C`, the Potency entry was “inactive”.

As for `Nc1ncnc2nc[nH]c12`, the Potency entry was “inactive”. Next, `CCCC(=O)O`: “inactive”; `CCCCNS(=O)(=O)c1ccccc1`: “inactive”.

For `CCCCCCCCCCCO`, the Potency entry is “inactive”. In the case of `CC(C)CC(C)(O)C#CC(C)(O)CC(C)C` (stereo not given) it was “inactive”; in that of `c1ccc2c(c1)Oc1ccccc1S2`, “inactive”. In the case of `O=CCc1ccccc1` it was “inactive”. Take `S=C(NC1CCCCC1)NC1CCCCC1`: the Potency was 13.7 µM (active). In the case of `Cc1ccc(C(=O)c2cc(O)c(O)c([N+](=O)[O-])c2)cc1` it was 43.3 µM (active); in that of `NC=O`, “inactive”; in that of `O=C(O)c1ccccc1Nc1cccc(C(F)(F)F)c1`, “inactive”. Regarding `Cc1ccc(C)c(O)c1C`, the Potency entry is “inactive”.

In the case of `CC(C)=CCC/C(C)=C\CO`, the Potency result is “inactive”. Next, `CC(C)Oc1ccc2c(=O)c(-c3ccccc3)coc2c1`: “inactive”; `O=Cc1ccccc1O`: “inactive”. Next, `O=C(COc1ccc(Cl)cc1)N1CCN(Cc2ccc3c(c2)OCO3)CC1`: “inactive”.

Regarding `COc1ccc(C(=O)CC(=O)c2ccc(C(C)(C)C)cc2)cc1`, the Potency result was “inactive”.

Regarding `CCCCCCCCCC(=O)OC`, the Potency result is “inactive”. In the case of `Cc1ncc[nH]1` it was “inactive”.

As to `Nc1ccc(Cl)cc1Cl`, the Potency entry is “inactive”.
